Data on five compounds can be found in PubChem BioAssay (EPA / NIEHS).

Activity calls are given as the source filed them. The calls were made as follows: active = hit-call score of the fitted dose curve at least 0.9, where 1 is the maximum; inactive = score below 0.9.

Read-out in experiment [1]: Tissue Factor, F3 (gene 2152)
Description: BSK_CASM3C_TissueFactor: BioMAP Diversity Plus: CASM3C Assay for Tissue Factor Biomarker Activity (AID 2283052).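 Also: cell surface tissue factor protein level read by ELISA.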 The following applies: primary human coronary artery smooth muscle cells; actives raise or lower the signal.

Read-out in experiment [2]: Interferon-gamma inducible Protein 10 (IP10), CXCL10 (gene 3627)
As to the kind of experiment: BSK_hDFCGF_IP10: BioMAP Diversity Plus: hDFCGF Assay for Interferon-gamma inducible Protein 10 (IP10) Biomarker Activity (AID 2283053). The note with it: primary human foreskin fibroblasts; actives raise or lower the signal. Summed up:
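ELISA quantification of IP-10 after a 24 h chemical exposure of human dermal foreskin fibroblast primary cultures. Both increases and decreases versus DMSO fitted.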

Read-out in experiment [3]: Urokinase-type plasminogen activator receptor (uPAR), PLAUR (gene 5329)
As to the kind of experiment: BSK_CASM3C_uPAR: BioMAP Diversity Plus: CASM3C Assay for Urokinase-type plasminogen activator receptor (uPAR) Biomarker Activity (AID 2283054).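 Also: cell-surface uPAR protein level quantified by ELISA.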 The following applies: primary human coronary artery smooth muscle cells; actives raise or lower the signal.

Read-out in experiment [4]: Vascular cell adhesion molecule 1 (VCAM1), VCAM1 (gene 7412)
As to the kind of experiment: BSK_CASM3C_VCAM1: BioMAP Diversity Plus: CASM3C Assay for Vascular cell adhesion molecule 1 (VCAM1) Biomarker Activity (AID 2283055).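 Also: VCAM-1 protein level quantified by ELISA on the cells.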 The note with it: primary human coronary artery smooth muscle cells; actives raise or lower the signal.

Read-out in experiment [5]: Collagen III, COL3A1 (gene 1281)
As to the kind of experiment: BSK_hDFCGF_CollagenIII: BioMAP Diversity Plus: hDFCGF Assay for Collagen III Biomarker Activity (AID 2283056). The following applies: primary human foreskin fibroblasts; actives raise or lower the signal. The gist of the method: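 Response relative to DMSO, fitted in both directions, reflects ELISA-measured collagen III in human primary skin fibroblasts 24 h after compound addition.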

Read-out in experiment [6]: Epidermal growth factor receptor (EGFR), EGFR (gene 1956)
As to the kind of experiment: BSK_hDFCGF_EGFR: BioMAP Diversity Plus: hDFCGF Assay for Epidermal growth factor receptor (EGFR) Biomarker Activity (AID 2283057). The note with it: primary human foreskin fibroblasts; actives raise or lower the signal. Summed up: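 EGFR levels by ELISA in human dermal fibroblast cultures, 24 h post-treatment, fitted bidirectionally versus DMSO. Parallel wells stained with sulforhodamine B to detect overt cytotoxicity.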

Read-out in experiment [7]: Interleukin-8 (IL8), CXCL8 (gene 3576)
Description: BSK_hDFCGF_IL8: BioMAP Diversity Plus: hDFCGF Assay for Interleukin-8 (IL8) Biomarker Activity (AID 2283058). The note with it: primary human foreskin fibroblasts; actives raise or lower the signal. Summed up: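 Fibroblast monolayers (human foreskin, hDFCGF) received test chemical for 24 h before ELISA detection of IL-8; either increases or decreases relative to DMSO count as activity.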

Experiment [8] is described as follows: BSK_hDFCGF_Proliferation: Cell Proliferation Assessment in the BioMAP Diversity Plus: hDFCGF Assay (AID 2283059).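 Also: curves fitted for both rise and fall of signal versus DMSO baseline.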 The note with it: primary human foreskin fibroblasts. Summed up: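 Primary human foreskin fibroblasts, sub-confluent; […]; 10% TCA fix, 0.1% SRB stain, A560 total protein. Gain/loss fitted bidirectionally vs DMSO control.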
Read-out in experiment [9]: Macrophage colony-stimulating factor (MCSF), CSF1 (gene 1435)
As to the kind of experiment: BSK_hDFCGF_MCSF: BioMAP Diversity Plus: hDFCGF Assay for Macrophage colony-stimulating factor (MCSF) Biomarker Activity (AID 2283060). The note with it: primary human foreskin fibroblasts; actives raise or lower the signal. Summed up: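 fibroblasts (human foreskin, primary), 24 h post-dose; M-CSF by ELISA; bidirectional fit, DMSO = baseline.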

The nature of experiment [10]: BSK_hDFCGF_SRB: Viability Assessment in the BioMAP Diversity Plus: hDFCGF Assay (AID 2283061).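 Also: cells exposed to compound for 24 h before the read.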 The following applies: primary human foreskin fibroblasts. Summed up: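 SRB-based viability read on primary human skin fibroblasts at 24 h: TCA fixation, 0.1% dye, 560 nm. Gain or loss of signal is fitted against the DMSO negative control.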
Read-out in experiment [11]: TIMP metallopeptidase inhibitor 1 (TIMP1), TIMP1 (gene 7076)
Description: BSK_hDFCGF_TIMP1: BioMAP Diversity Plus: hDFCGF Assay for TIMP metallopeptidase inhibitor 1 (TIMP1) Biomarker Activity (AID 2283062). The note with it: primary human foreskin fibroblasts; actives raise or lower the signal. Summed up: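 Bidirectional curve fitting against DMSO baseline yielded this endpoint, based on ELISA detection of TIMP-1 in primary human foreskin fibroblasts exposed to compound for 24 h.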

Read-out in experiment [12]: Monokine induced gamma interferon (MIG), CXCL9 (gene 4283)
As to the kind of experiment: BSK_hDFCGF_MIG: BioMAP Diversity Plus: hDFCGF Assay for Monokine induced gamma interferon (MIG) Biomarker Activity (AID 2283063). The note with it: primary human foreskin fibroblasts; actives raise or lower the signal. The gist of the method:
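Endpoint derived by bidirectional fitting relative to DMSO; MIG quantified via ELISA in primary human foreskin fibroblasts harvested 24 h after dosing.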

Read-out in experiment [13]: Matrix Metallopeptidase 1 (MMP1), MMP1 (gene 4312)
Description: BSK_hDFCGF_MMP1: BioMAP Diversity Plus: hDFCGF Assay for Matrix Metallopeptidase 1 (MMP1) Biomarker Activity (AID 2283064). The note with it: primary human foreskin fibroblasts; actives raise or lower the signal. The gist of the method: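 ELISA read-out of MMP1 from human foreskin fibroblasts (primary skin cells), 24 h post-dose. Gain or loss of signal was fitted bidirectionally versus DMSO negative control; cytotoxicity was checked by SRB in parallel cultures.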

Read-out in experiment [14]: Vascular cell adhesion molecule 1 (VCAM1), VCAM1 (gene 7412)
As to the kind of experiment: BSK_hDFCGF_VCAM1: BioMAP Diversity Plus: hDFCGF Assay for Vascular cell adhesion molecule 1 (VCAM1) Biomarker Activity (AID 2283065). The following applies: primary human foreskin fibroblasts; actives raise or lower the signal. The gist of the method: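 Measured after 24 h chemical treatment of primary human skin fibroblasts, VCAM-1 was detected by ELISA and concentration-response analysed in both directions versus DMSO vehicle.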

Read-out in experiment [15]: Plasminogen activator inhibitor-1 (PAI1), SERPINE1 (gene 5054)
As to the kind of experiment: BSK_hDFCGF_PAI1: BioMAP Diversity Plus: hDFCGF Assay for Plasminogen activator inhibitor-1 (PAI1) Biomarker Activity (AID 2283066). The following applies: primary human foreskin fibroblasts; actives raise or lower the signal. The gist of the method:
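PAI-1 levels in human dermal foreskin fibroblasts were quantified by ELISA 24 h after dosing, with gain or loss analysed against DMSO. Overt cytotoxicity was checked by sulforhodamine B total-protein staining in parallel cultures.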

Read-out in experiment [16]: Intercellular Adhesion Molecule 1 (ICAM1), ICAM1 (gene 3383)
As to the kind of experiment: BSK_KF3CT_ICAM1: BioMAP Diversity Plus: KF3CT Assay for Intercellular Adhesion Molecule 1 (ICAM1) Biomarker Activity (AID 2283067). The note with it: primary human keratinocytes with fibroblasts; actives raise or lower the signal. The gist of the method:
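Bidirectional curve fitting against a DMSO baseline was applied to ICAM-1 ELISA signal from primary human skin co-cultures harvested 24 h after treatment, with SRB staining of parallel wells for overt cytotoxicity.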

Read-out in experiment [17]: Interferon-gamma inducible Protein 10 (IP10), CXCL10 (gene 3627)
Description: BSK_KF3CT_IP10: BioMAP Diversity Plus: KF3CT Assay for Interferon-gamma inducible Protein 10 (IP10) Biomarker Activity (AID 2283068). The note with it: primary human keratinocytes with fibroblasts; actives raise or lower the signal. The gist of the method:
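In a primary skin co-culture of keratinocytes and fibroblasts, IP-10 is quantified by ELISA at 24 h after dosing. SRB staining of parallel wells monitors overt toxicity. Curves are fitted both directions against DMSO.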

Experiment [18] in a line: BSK_KF3CT_SRB: Viability Assessment in the BioMAP Diversity Plus: KF3CT Assay (AID 2283069).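 Also: fitted for both signal gain and loss against DMSO baseline.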 The note with it: primary human keratinocytes with fibroblasts. Summed up: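 SRB read-out at 560 nm (0.1% stain, TCA-fixed cells) gauges overt cytotoxicity in a human skin keratinocyte–fibroblast co-culture 24 h post-dosing. Signal change was fitted bidirectionally relative to DMSO control.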

Read-out in experiment [19]: Interleukin-1 alpha (IL1a), IL1A (gene 3552)
As to the kind of experiment: BSK_KF3CT_IL1a: BioMAP Diversity Plus: KF3CT Assay for Interleukin-1 alpha (IL1a) Biomarker Activity (AID 2283070). The note with it: primary human keratinocytes with fibroblasts; actives raise or lower the signal. The gist of the method:
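Primary skin co-culture (keratinocytes, foreskin fibroblasts), 24 h exposure; ELISA for IL-1a; bidirectional curve fit vs DMSO.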

Read-out in experiment [20]: TIMP metallopeptidase inhibitor 2 (TIMP2), TIMP2 (gene 7077)
As to the kind of experiment: BSK_KF3CT_TIMP2: BioMAP Diversity Plus: KF3CT Assay for TIMP metallopeptidase inhibitor 2 (TIMP2) Biomarker Activity (AID 2283071). The following applies: primary human keratinocytes with fibroblasts; actives raise or lower the signal. The gist of the method: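 TIMP-2 measured by ELISA at 24 h in human keratinocyte/fibroblast primary co-cultures exposed to chemicals. Both increases and decreases were fitted against DMSO. Parallel cultures were stained with SRB for total protein as an overt-cytotoxicity check.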

Turning to `OCCOc1ccccc1`, the result in experiment [1], in experiment [2], in [3], in experiment [4], in [5] and in [6] was inactive. The result in experiment [7], in experiment [8], in experiment [9], in [10], in experiment [11] and in [12] was inactive. In addition, the result in experiment [13], in [14], in [15], in experiment [16], in experiment [17] and in experiment [18] was inactive. Also, the outcome in experiment [19] and in experiment [20] was inactive.

On to `COP(=O)(OC)OC=C(Cl)Cl`, for which the outcome in experiment [1], in [2], in experiment [3], in experiment [4], in experiment [5] and in [6] was inactive. For the same compound, the result in [8], in [9], in experiment [10], in experiment [11], in experiment [12] and in experiment [13] was inactive. The result in [14], in experiment [15], in experiment [16], in experiment [17], in [18] and in experiment [19] was inactive.

As for `CCCN(CCOc1c(Cl)cc(Cl)cc1Cl)C(=O)n1ccnc1`, the result in experiment [1], in [3], in experiment [4], in experiment [6], in [7] and in experiment [11] was inactive. Besides, the result in [12], in [13], in experiment [14], in experiment [16], in experiment [17] and in experiment [18] was inactive. Also, the result in experiment [19] and in experiment [20] was inactive. Also, the AC50 in experiment [2] is 30.7 µM (active); in experiment [5], 31.1 µM (active); in [8], 21 µM (active); in experiment [9], 23.8 µM (active); in [10], 16 µM (active); in experiment [15] it was 23.9 µM (active).

`N#CN`: the outcome in [1], in experiment [2], in [3], in [4], in experiment [5] and in experiment [6] was inactive. Also, the outcome in experiment [7], in experiment [8], in experiment [9], in [10], in experiment [11] and in experiment [12] was inactive. In addition, the outcome in experiment [13], in [14], in [15], in [16], in experiment [17] and in [18] was inactive. Also, the outcome in experiment [19] was inactive.

Consider `CCN(CC)C(=O)SCc1ccc(Cl)cc1`, for which the result in experiment [1], in experiment [2], in experiment [3], in [4], in experiment [5] and in experiment [6] was inactive. Also, the result in experiment [7], in experiment [8], in experiment [9], in experiment [10], in experiment [11] and in [12] was inactive. In addition, the result in experiment [13], in experiment [14], in [15], in experiment [16], in [17] and in experiment [18] was inactive. The result in experiment [19] was inactive.

As a reminder, the AC50 is the concentration giving half of the maximal activity seen.
